# Source: PubChem BioAssay
# HIF-2a block: HIF-2a inhibition; 786-0 RCC cells HIF-2a reporter, luciferase luminescence, overnight; inhibition, % at 18.8 µM; actives 0.72% (n = 360,000); AID 624352;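 active means inhibition of the luminescence signal of 40% or more relative to plate controls, in a single-dose primary screen at 18.75 µM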
# KKLEB cytotox: reduces viability of KKLEB cystic fibrosis airway cells | KKLEB CF airway cells viability, ATPlite luminescence, overnight; stronger effect = lower value; cells stimulated with P. aeruginosa culture filtrate | activity change (cytotoxicity), % at 5 µM | actives 0.36% (n = 360,000);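 active means corrected activity change at or below -50% at 5 µM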
# TRPM1 prom inh: reduces MITF-dependent TRPM1 promoter luciferase signal | actives 0.83% (n = 330,000) | SK-MEL-5 TRPM1 promoter luciferase, 24 h | AID 488899 | inhibition, % at 12.5 µM;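 active means mean inhibition across replicates of 60% or more, whatever share of single replicates reaches that level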
# Peg3 prom inh: Peg3 promoter activity inhibition; HeLa PEG-Prom luciferase reporter, luminescence, overnight; inhibition, % at 20 µM; actives 1.7% (n = 360,000);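 active means inhibition of at least 50% at 20 µM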
# CF NFkB inh: inhibitors of cystic fibrosis induced NF-kB | KKLEB NF-kB-GFP reporter, PAF-induced, GFP fluorescence overnight | actives 0.86% (n = 360,000) | inhibition, % at 5 µM;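 active means at least 50% inhibition at 5 µM, scaled per plate between neutral and stimulator controls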;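 further: PAF is a Pseudomonas aeruginosa culture filtrate used as stimulus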
# Shn3 3UTR inh: Schnurri-3 reporter inhibition in Clone20 osteoblasts; inhibition, % at 12.5 µM; Clone20 osteoblast Shn3 3'UTR firefly luciferase, 24 h; actives 0.52% (n = 360,000);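 active means mean inhibition of at least 75% with every replicate also reaching 75%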
# Hits are given with their value; – = inactive; ? = inconclusive; · = not tested or not shown. Rows were chosen to be rich in hits. Some 2.8% of all compounds tested hit in one or more screens of this group.
SMILES,HIF-2a block,KKLEB cytotox,TRPM1 prom inh,Peg3 prom inh,CF NFkB inh,Shn3 3UTR inh
O=C1c2ccccc2C(=Cc2cccnc2)c2ccccc21,–,–,·,–,–,–
CN(c1ccccc1)S(=O)(=O)c1cccc(NC(=O)CSc2ncc(C(F)(F)F)cc2Cl)c1,–,–,–,–,–,–
CCC(C)Nc1nc(Cl)nc(N(C#N)CN2C(=O)c3ccccc3S2(=O)=O)n1 (stereo not drawn),–,–,69,–,–,–
O=C1CC(N2CCN(S(=O)(=O)c3ccccc3F)CC2)C(=O)N1c1ccccc1Cl (stereo not drawn),–,–,–,–,–,–
O=C(Nc1ccc(Oc2ccccc2)cc1)c1ccc2nc([C@@H]3O[C@H](CO)[C@H](O)[C@H](O)[C@H]3O)[nH]c2c1,–,–,·,–,–,–
CCN(CC)c1ccc(C=Nc2cccc(S(=O)(=O)N3CCOCC3)c2)c(O)c1,–,–,–,–,–,–
CC(=NNC(=S)N1CCN(c2ccccn2)CC1)c1nccs1,–,–,·,–,66,85
Nc1cc(N)nc(SCC(=O)NC2CCCCCCC2)n1,–,–,–,–,–,–
Fc1ccc(-n2nnnc2-c2cnc(-c3cccs3)nc2C(F)(F)F)cc1,–,–,–,100.2,–,90.4
Cc1c(CCOC(=O)C23CC4(C)CC(C)(CC(C)(C4)C2)C3)sc[n+]1CC(=O)c1ccccc1,–,–,?,113,–,90
C=C1c2cccc(C(F)(F)F)c2O[C@H](C(=O)OCC)[C@H]1OC,–,–,–,–,–,–
CCCCC1C(=O)CC[C@H]2[C@@H]1CC(=O)[C@@H]2C/C=C\CCCC(=O)O (stereo partly drawn),–,-100,–,–,–,–
Oc1c(C(Nc2cccc(C(F)(F)F)c2)c2ccncc2)ccc2cccnc12 (stereo not drawn),–,–,64.7,–,–,97.1
O=C(Nc1ccc(Nc2ccccc2)cc1)c1ccc(Cl)c([N+](=O)[O-])c1,–,–,–,–,–,–
COc1cccc(CNCCc2c[nH]c3ccccc23)c1OCc1ccc(F)cc1,–,–,–,105,–,–
CCOCCCNC(=O)c1ccc(Cn2c(=S)[nH]c3c([nH]c4ccc(OC)cc43)c2=O)cc1,–,–,–,–,–,–
CCCOCCOC(=O)c1[nH]c2c(c1C)C(=O)CC(c1cc(OC)ccc1OC)C2 (stereo not drawn),–,–,–,–,54,–
CC1=NOC(=O)/C1=C\c1ccc(-c2cccc(Cl)c2)o1,83,–,76,105,93,–
COc1cc(/C=C2\C(=O)ON=C2c2ccccc2)cc(Br)c1O,51.3,–,–,51.3,–,–
Cc1ccc(C)c(S(=O)(=O)N2CCN(Cc3ccc(O)c4ncccc34)CC2)c1,–,–,74,–,–,91
COC(=O)c1c(NC(=O)CC2SC(N)=NC2=O)sc(C)c1C (stereo not drawn),–,–,–,–,–,–
Cc1cc(SCC(=O)N/N=C/c2ccc(O)cc2O)nc2ccccc12,–,–,–,53.9,–,91.8
c1ccc(-c2cn(-c3ccccc3)c3[n+]2CCS3)cc1,–,–,–,–,–,–
Cc1ccc([N+](=O)[O-])cc1N(CC(=O)NC1CCCC1)S(C)(=O)=O,–,–,–,–,–,–
O=C(Nc1ccccc1)Nc1ccc(Br)cc1F,–,–,–,–,–,–
COc1cc(CNCCc2c[nH]c3ccccc23)ccc1OCc1ccc(F)cc1,–,–,–,112,–,–
CC(C)N1CCc2c(sc(NC(=O)c3ccc(S(=O)(=O)N(C)CC4CCCO4)cc3)c2C(N)=O)C1 (stereo not drawn),–,–,–,–,–,–
CC1CCN(c2ccc(NC(=O)c3ccc([N+](=O)[O-])o3)cc2)CC1,53,-98,81,106,95,91
CC(=O)Nc1cccc(NC(=O)CCNC(=O)c2ccccc2)c1,–,–,–,–,–,–
